Consider eleven compounds from PubChem BioAssay (EPA / NIEHS).

Structures are written as SMILES. Several values for one entry are separate records, joined by “and”; a condition that tells them apart may be missing. Equal entries are not always repeated. Activity calls are given as the source filed them. Rule for the calls: active = hit-call score of the fitted dose curve at least 0.9, where 1 is the maximum; inactive = score below 0.9.

The term AC50 denotes the concentration at which the activity in the assay is half-maximal.

Read-out in the experiment: Matrix Metallopeptidase 3 (MMP3), MMP3 (gene 4314)
Nature of the experiment: BSK_BF4T_MMP3: BioMAP Diversity Plus: BF4T Assay for Matrix Metallopeptidase 3 (MMP3) Biomarker Activity (AID 2284271). The settings on record: primary human bronchial epithelial cells with fibroblasts. The protocol: BSK_BF4T is a cell-based, multiplexed-readout assay that uses bronchial epithelial cells and dermal fibroblasts, a human vascular primary cell, with measurements taken at 24 hours after chemical dosing in a microplate: 96-well plate.BSK_BF4T_MMP3 is an assay component measured in the BSK_BF4T assay. It measures MMP-3 antibody related to regulation of gene expression using ELISA technology.Data from the assay component BSK_BF4T_MMP3 was analyzed at the endpoint, BSK_BF4T_MMP3, in the positive analysis fitting direction relative to DMSO as the negative control and baseline of activity. Using a type of binding reporter, gain or loss-of-signal activity can be used to understand protein changes. To generalize the intended target to other relatable targets, this assay endpoint is annotated to the 'protease' intended target family, where the subfamily is 'matrix metalloproteinase'.
The levels of cell surface (or secreted, indicated by the prefix "s") biomarker endpoints were measured by ELISA. Overt cytotoxicity to cells in confluent adherent cultures (all systems other than the BT system) was assessed by measuring total protein levels using sulforhodamine B (SRB) staining in parallel cultures at the time of biomarker measurements, indicated as SRB endpoints. For proliferation assays for adherent cell types, individual cell types are cultured at sub-confluence and relative cell numbers quantified by SRB staining at time points optimized for each system (48 h: 3C and CASM3C systems; 72 h: BT and HDF3CGF systems; 96 h: SAg system). SRB was performed by staining cells with 0.1% SRB after fixation with 10% TCA and reading wells at 560 nm.Viability and proliferation of PBMC (T cells) was quantified by Alamar Blue reduction for the SAg and BT systems. For PBMC viability (referred to as PBMC Cytotoxicity within the assay endpoint names), cells were plated (75,000/well in a 96-well plate) and then chemical samples added for 1 h before addition of activators, SEB and TSST-1 (20 ng/mL final concentration each). Cells were incubated for 90 h. Then, Alamar Blue (20 uL/well) (Invitrogen, Cat DAL1100) was added for 6 h, and the plates were read with a fluorescence microplate reader at 546/580 nm (excitation/emission). For PBMC proliferation, cells were plated and activated as above but incubated for only 16 h prior to addition of Alamar Blue. Plates were read after 6 h.
Regarding `CN(Cc1cnc2nc(N)nc(N)c2n1)c1ccc(C(=O)N[C@@H](CCC(=O)O)C(=O)O)cc1`, the result was inactive. Same read-out and setting: in the case of `O=P(O)(O)CCC(F)(F)C(F)(F)C(F)(F)C(F)(F)C(F)(F)C(F)(F)F` it was “inactive”. On to `O=C(O)CCC(F)(F)C(F)(F)C(F)(F)C(F)(F)C(F)(F)F`, for which the result was inactive.

As for `O=C(O)C(F)(F)OC(F)(F)C(F)(F)OC(F)(F)C(F)(F)OC(F)(F)C(F)(F)C(F)(F)C(F)(F)F`, the AC50 was 14.4 µM (active) and 8.19 µM (active). On to `O=C(O)CCC(F)(F)C(F)(F)C(F)(F)C(F)(F)C(F)(F)C(F)(F)F`, for which the result was inactive. On the same count and under the same terms, next, `C=CC(=O)OCCC(F)(F)C(F)(F)C(F)(F)C(F)(F)C(F)(F)C(F)(F)C(F)(F)C(F)(F)F`: “inactive”; `O=S(=O)(O)C(F)(F)C(F)(F)C(F)(F)C(F)(F)C(F)(F)C(F)(F)C(F)(F)C(F)(F)C(F)(F)C(F)(F)F`: “inactive”; `O=P(O)(O)CCC(F)(F)C(F)(F)C(F)(F)C(F)(F)C(F)(F)C(F)(F)C(F)(F)C(F)(F)F`: “inactive”. Same read-out and setting: in the case of `OCC(F)(F)C(F)(F)C(F)(F)C(F)(F)C(F)(F)C(F)(F)C(F)(F)C(F)(F)C(F)(F)C(F)(F)C(F)(F)F` it was “inactive”.

Take `O=C(CC(=O)C(F)(F)C(F)(F)C(F)(F)F)c1cccs1`: the AC50 was 37.6 µM (active) and 25.2 µM (active). For the compound `CN(CCO)S(=O)(=O)C(F)(F)C(F)(F)C(F)(F)C(F)(F)C(F)(F)C(F)(F)C(F)(F)C(F)(F)F`, the result was inactive.
